PMC5540273 (PLoS ONE, 2017)
Values joined by “and” are separate entries in the source; they are usually repeats but may differ in a detail not shown here. Identical values can stand only once. Like-named read-outs stand apart in the source and are kept apart here.

How the values were obtained:
BLK = conditions: concentration: 1 μM, replicates: in singlicate, n = 1
BMPR1A = conditions: concentration: 1 μM, replicates: in singlicate, n = 1
BMPR1B = conditions: concentration: 1 μM, replicates: in singlicate; n = 1
BMPR2 = conditions: concentration: 1 μM, replicates: in singlicate, n = 1
BMX = conditions: concentration: 1 μM, replicates: in singlicate, n = 1
BRAF = conditions: concentration: 1 μM, replicates: in singlicate, n = 1
BRK = test system: T1, BRK; conditions: concentration: 1 μM, replicates: in singlicate, n = 1
T1 construct: gene PTK6

BRSK1 = conditions: concentration: 1 μM, replicates: in singlicate, n = 1
BRSK2 = conditions: concentration: 1 μM, replicates: in singlicate, n = 1
BTK = conditions: concentration: 1 μM, replicates: in singlicate, n = 1
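Further: KINOMEscan kinase panel screen.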

Row | Structure (SMILES) | %Inh (BLK) | %Inh (BMPR1A) | %Inh (BMPR1B) | %Inh (BMPR2) | %Inh (BMX) | %Inh (BRAF) | %Inh (BRK) | %Inh (BRSK1) | %Inh (BRSK2) | %Inh (BTK) | %Inh (BLK; 1 µM) | %Inh (BMPR2; 1 µM) | %Inh (BRAF; 1 µM) | %Inh (BRK; 1 µM) | %Inh (BRSK1; 1 µM) | %Inh (BRSK2; 1 µM) | %Inh (BTK; 1 µM) | %Inh (BMPR1A; 1 µM) | %Inh (BMX; 1 µM)
1 | Cc1nnc(-c2ccc3ncc(-c4ccc(S(C)=O)cc4)n3c2)o1 (stereo not drawn) | 0% | 9% | 16% | 18% | 0% | 62% | 14% | 14% | 0% | 24% |  |  |  |  |  |  |  |  | 
2 | NS(=O)(=O)CCc1cccc(Nc2nccc(-c3c(-c4cccc(NC(=O)c5c(F)cccc5F)c4)nn4ccccc34)n2)c1 [GSK336735] | 99.7% | 0% | 0% | 0% | 94.6% | 89% | 96% | 8% | 20% | 94.6% |  |  |  |  |  |  |  |  | 
3 | c1ccc(-c2cc(-c3c[nH]nc3-c3ccccn3)ccn2)cc1 [GW576604] | 37% | 1% | 0% | 4% | 3% | 0% | 0% | 0% | 0% | 0% |  |  |  |  |  |  |  |  | 
4 | Fc1ccc(-c2ncn(CCCN3CCOCC3)c2-c2cccnc2)cc1 [SB-211743] | 16% | 0% | 0% | 16% | 0% | 2% | 0% | 0% | 4% | 0% |  |  |  |  |  |  |  |  | 
5 | Cl.Cl.Cl.Fc1ccc(-c2ncn(C3CCNCC3)c2-c2ccnc(Nc3ccccc3)n2)cc1 [SB-238039] |  | 0% | 0% |  | 0% |  |  |  |  |  | 56% and 27% | 42% and 11% | 19% and 0% | 0% and 19% | 0% and 29% | 7% and 9% | 0% and 9% |  | 
6 | O=C(Nc1cccc(-c2nn3ncccc3c2-c2ccnc(Nc3cccc(C(F)(F)F)c3)n2)c1)c1c(F)cccc1F [GSK299495] | 95.9% | 0% | 0% | 23% | 72% | 69% | 71% | 0% | 0% | 66% |  |  |  |  |  |  |  |  | 
7 | Cc1c(Cn2c(C)nn3c(=O)cc(N4CCOC(C)C4)nc23)cccc1C(F)(F)F (stereo not drawn) [GSK2344444] | 25% | 6% | 0% | 0% | 1% | 0% | 7% | 0% | 0% | 0% |  |  |  |  |  |  |  |  | 
8 | COc1ccc(S(=O)(=O)NC2CCN(c3cc(C)nc(Nc4cccc(C#N)c4)n3)CC2)cc1.O=C(O)C(F)(F)F [GSK1653539] | 25% | 0% | 0% | 0% | 3% | 0% | 0% | 0% | 0% | 0% |  |  |  |  |  |  |  |  | 
9 | CCCCCc1nc2c(N)ncnc2n1CCCCC [SKF-97255] | 16% | 19% | 0% | 40% | 3% | 0% | 0% | 0% | 22% | 0% |  |  |  |  |  |  |  |  | 
10 | CC(C)(CN)c1nc(-c2ccc(Cl)c(O)c2)c(-c2ccncc2)[nH]1.O=C(O)C(F)(F)F [SB-477794] |  |  | 99.9% |  |  |  |  |  |  |  | 98.2% and 98% | 32% and 33% | 97.8% and 98.5% | 99.7% and 99.6% | 0% and 20% | 0% and 22% | 43% and 71% | 37% and 47% | 0% and 40%
11 | Cc1cccc(-c2nc(-c3ccc(S(C)(=O)=O)cc3)sc2-c2ccncc2)c1 | 0% | 0% | 0% | 0% | 0% | 15% | 0% | 40% | 27% | 0% |  |  |  |  |  |  |  |  | 
12 | Cc1nnc(-c2ccc3occ(-c4ccc(C(C)O)cc4)c3c2)o1 (stereo not drawn) | 2% | 2% | 23% | 2% | 44% | 1% | 0% | 10% | 13% | 0% |  |  |  |  |  |  |  |  | 
13 | O=c1cc(N2CCOCC2)nc2n(Cc3cccc(Cl)c3Cl)c(C3CC3)nn12 [GSK2358994] | 0% | 15% | 0% | 13% | 19% | 0% | 0% | 3% | 0% | 0% |  |  |  |  |  |  |  |  | 
14 | CSc1ccc(-c2cc3ncnc(SCC(=O)O)c3s2)cc1 | 10% | 0% | 0% | 0% | 0% | 0% | 4% | 6% | 10% | 0% |  |  |  |  |  |  |  |  | 
15 | Cl.Oc1cccc(Nc2ccnc3cc(-c4ccncc4)ccc23)c1 [GW494601] | 99.1% | 84% | 99.9% | 30% | 28% | 76% | 90% | 14% | 4% | 46% |  |  |  |  |  |  |  |  | 
16 | C[C@@H](Oc1cc(-n2cnc3ccc(NC(=O)NC(C)(C)C)cc32)sc1C(N)=O)c1ccccc1Cl [GSK346294] | 0% | 0% | 0% | 5% | 22% | 0% | 17% | 10% | 15% | 6% |  |  |  |  |  |  |  |  | 
17 | O=c1cc(N2CCOCC2)nc2n(Cc3cccc(F)c3)ccn12 [GSK2297430] | 32% | 0% | 0% | 0% | 12% | 6% | 23% | 0% | 0% | 0% |  |  |  |  |  |  |  |  | 

Row | Structure (SMILES) | %Inh (BLK) | %Inh (BMPR1A) | %Inh (BMPR1B) | %Inh (BMPR2) | %Inh (BMX) | %Inh (BRAF) | %Inh (BRK) | %Inh (BRSK1) | %Inh (BRSK2) | %Inh (BTK) | %Inh (BLK; 1 µM) | %Inh (BMPR2; 1 µM) | %Inh (BRAF; 1 µM) | %Inh (BRK; 1 µM) | %Inh (BRSK1; 1 µM) | %Inh (BRSK2; 1 µM) | %Inh (BTK; 1 µM) | %Inh (BMPR1A; 1 µM) | %Inh (BMX; 1 µM)
18 | O=C(NCCCN1CCOCC1)c1cccc(Nc2nccc(Nc3ccc(Oc4ccccc4)cc3)n2)c1 [GW663929] | 95.4% | 0% | 0% | 15% | 54% | 0% | 69% | 6% | 0% | 51% |  |  |  |  |  |  |  |  | 
19 | O=C(Nc1n[nH]c2cc(-c3cccc(F)c3)ccc12)C1CC1 [SB-735464] | 0% | 16% | 65% | 28% | 0% | 1% | 0% | 34% | 33% | 0% |  |  |  |  |  |  |  |  | 
20 | O=C(NOCC1CC1)c1ccc(F)c(F)c1Nc1ccc(I)cc1Cl | 0% | 0% | 0% | 0% | 0% | 0% | 0% | 0% | 0% | 0% |  |  |  |  |  |  |  |  | 
21 | NS(=O)(=O)c1cccc(-c2ccc3nccc(-c4cccc(S(N)(=O)=O)c4)c3c2)c1 [GW867253] | 0% | 0% | 3% | 33% | 0% | 0% | 0% | 0% | 5% | 0% |  |  |  |  |  |  |  |  | 
22 | CCc1ccnc(/C=C/c2n[nH]c3cc(Sc4ccccc4C(=O)NC)ccc23)c1 | 17% | 0% | 0% | 17% | 0% | 4% | 0% | 27% | 17% | 0% |  |  |  |  |  |  |  |  | 
23 | c1ccc(-c2n[nH]cc2-c2ccnc3ccccc23)nc1 [GW271431] | 49% | 0% | 13% | 0% | 22% | 0% | 22% | 0% | 0% | 0% |  |  |  |  |  |  |  |  | 
24 | COc1cc2c(cc1OC[C@@H](O)CO)ncc1c3ccc(C#N)cc3[nH]c21 | 24% | 5% | 0% | 0% | 0% | 0% | 0% | 0% | 0% | 0% |  |  |  |  |  |  |  |  | 
25 | Cn1ccc2ncnc(Oc3ccc(NC(=O)Nc4ccncc4)c(Cl)c3)c21 | 0% | 1% | 0% | 20% | 0% | 0% | 0% | 0% | 0% | 0% |  |  |  |  |  |  |  |  | 
26 | O=C(c1ccc(-c2cc(-c3c[nH]nc3-c3ccccn3)ccn2)cc1)N1CCOCC1 [GW812171] | 0% | 0% | 11% | 16% | 0% | 32% | 0% | 0% | 10% | 0% |  |  |  |  |  |  |  |  | 
27 | CCn1cnc2c(N)ncnc21 [GW345098] | 12% | 24% | 15% | 35% | 41% | 0% | 8% | 5% | 0% | 0% |  |  |  |  |  |  |  |  | 
28 | N#Cc1c(N2CCOCC2)sc(-c2ccn[nH]2)c1-c1ccc(Cl)cc1 | 0% | 21% | 0% | 17% | 14% | 0% | 8% | 0% | 18% | 8% |  |  |  |  |  |  |  |  | 
29 | CN(C1=C(c2ccccc2)C(=O)NC1=O)c1ccccc1 [SB-334860] | 0% | 0% | 0% | 0% | 13% | 0% | 2% | 0% | 0% | 0% |  |  |  |  |  |  |  |  | 
30 | NCC(NC(=O)c1cc(-c2cn[nH]c2)c(-c2ccnc3[nH]ccc23)s1)c1ccccc1.O=C(O)C(F)(F)F.O=C(O)C(F)(F)F (stereo not drawn) [GSK1325775] | 0% | 0% | 80% | 4% | 0% | 0% | 0% | 30% | 21% | 0% |  |  |  |  |  |  |  |  | 
31 | Cc1nnc(-c2ccc(C)c(-c3ccc(C(=O)Nc4ccc(NS(C)(=O)=O)cc4)cc3)c2)o1 [GW702865] | 14% | 0% | 0% | 9% | 16% | 0% | 3% | 9% | 0% | 40% |  |  |  |  |  |  |  |  | 
32 | Cc1ccc(NC(=O)c2ccnc(N3CCN(C)CC3)c2)cc1-c1ccc(C(=O)NCC2CC2)cc1 [GW775604] | 0% | 0% | 0% | 0% | 0% | 0% | 0% | 0% | 0% | 0% |  |  |  |  |  |  |  |  | 
33 | CN(C(=O)c1ccc(-c2cc(-c3c[nH]nc3-c3ccccn3)ccn2)cc1)C1CCOCC1 [GW810083] | 22% | 0% | 0% | 24% | 0% | 0% | 4% | 3% | 8% | 16% |  |  |  |  |  |  |  |  | 
